Results on 62 molecules are retold here after PubChem BioAssay AID488835 (Broad Institute, 2010).

The campaign covered roughly 1,400 compounds. About 140 (10%) were called active. The list is a sample of the results. Measured potencies and affinities stand elsewhere. A number with no mark means an inactive call.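 The calls were made as follows: active = Half-maximal inhibitory dose from the fit at or below ten times the top valid tested dose; inconclusive = Invalid fit, or flat curve showing 30 to 70% inhibition; inactive = the rest.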

Lysine-specific demethylase 4C (Homo sapiens), sequence (Q9H3R0 1-420 limits assumed): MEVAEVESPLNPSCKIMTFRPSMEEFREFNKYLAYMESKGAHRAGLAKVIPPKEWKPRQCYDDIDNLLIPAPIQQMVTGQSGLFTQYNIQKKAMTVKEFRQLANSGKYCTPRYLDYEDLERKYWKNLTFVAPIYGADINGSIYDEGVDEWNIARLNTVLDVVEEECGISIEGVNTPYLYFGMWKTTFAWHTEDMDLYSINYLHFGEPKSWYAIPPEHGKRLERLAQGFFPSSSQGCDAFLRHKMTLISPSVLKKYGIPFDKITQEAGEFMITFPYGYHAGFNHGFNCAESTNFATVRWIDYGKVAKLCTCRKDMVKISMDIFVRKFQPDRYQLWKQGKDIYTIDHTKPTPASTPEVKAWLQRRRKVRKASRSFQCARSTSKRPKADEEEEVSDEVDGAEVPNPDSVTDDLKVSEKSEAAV

The assay concerns the target Lysine-specific demethylase 4C (Homo sapiens) (UniProt Q9H3R0). Put plainly: GASC-1 (JMJD2C) histone demethylase inhibitors, dose response, biochemical, DELFIA europium, cherry-picked samples (AID 488835).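 Also: signal is the H3K9me2 demethylation product detected by a dimethyl-specific antibody.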 As to conditions: GST-JMJD2C(1-420), H3K9me3 demethylation; series mostly up to 6 µM; activity change, negative = inhibition: at the top concentration.
`COC(=O)c1sc(NC(=O)c2cc3c(s2)CCCC3)nc1C`: the “activity change, negative = inhibition” value was -1.23%.

Turning to `Cn1c(=O)[nH]c(=O)c2c1nc(SCC(=O)O)n2CCc1ccccc1`, the “activity change, negative = inhibition” value is 4.64%.

With `CCc1ccc(C(=O)CSc2nc3ccccc3c(=O)[nH]2)cc1`, the “activity change, negative = inhibition” value was 8.14%.

As for `c1ccc(Nc2n[nH]nc2-c2ccccc2)cc1`, the “activity change, negative = inhibition” value is 7.58%.

`CCn1c(=O)c(-c2nc3ccccc3[nH]2)c(O)c2ccccc21`: the “activity change, negative = inhibition” value was -0.309%.

Take `C[C@H](CO)N1C[C@H](C)[C@@H](CN(C)C(=O)Nc2ccc(C(F)(F)F)cc2)Oc2c(cccc2N(C)C)C1=O`: the “activity change, negative = inhibition” value was 5.89%.

With `Cc1cc2oc(=O)cc(CSc3nnc(-c4cccs4)o3)c2cc1C(C)C`, the “activity change, negative = inhibition” value was -1.88%.

For `CC(=O)N1C(c2ccccc2O)C[C@]2(C)CC(=O)NC12` (some centres not stated), the “activity change, negative = inhibition” value is -1.35%.

Turning to `CCCc1cc(=O)[nH]c(SCC(=O)Nc2cc(S(=O)(=O)N(CC)c3ccccc3)ccc2Cl)n1`, the “activity change, negative = inhibition” value was 1.6%.

For `Cc1ccc(C(=O)Nc2sc3c(c2C(=O)O)CCCC3)o1`, the “activity change, negative = inhibition” value is 1.03%.

As for `CN(C)CCCN1C(=O)C(=O)/C(=C(/O)c2ccncc2)C1c1ccccc1` (configuration not stated), the “activity change, negative = inhibition” value is 10.2%.

On to `COc1ccc(C(=O)OCC(=O)c2ccccc2)cc1S(=O)(=O)N1CCOCC1`, for which the “activity change, negative = inhibition” value was 6.12%.

For the molecule `Cc1cc(C(=O)OCc2nnc(-c3ccccc3)o2)c(C)n1-c1ccccc1`, the “activity change, negative = inhibition” value was -4.32%.

As for `Cc1ccc(C2CC(c3cccc(Br)c3)Nc3nnnn32)cc1` (configuration not stated), the “activity change, negative = inhibition” value was 0.226%.

Consider `Cc1cc(N(CN2CCCC2=O)C(=O)c2ccc(F)cc2)no1`, for which the “activity change, negative = inhibition” value was 3.57%.

Take `COC(=O)[C@]1(C)N[C@H](CN(C)C(=O)NC(C)C)[C@@H]2C(=O)N(Cc3ccccc3)C(=O)[C@@H]21`: the “activity change, negative = inhibition” value was 0.422%.

As to `COc1ccc(NC(=O)Nc2ccc3c(c2)C(=O)N([C@H](C)CO)C[C@H](C)[C@@H](CN(C)S(=O)(=O)c2cccs2)O3)cc1`, the “activity change, negative = inhibition” value is 8.17%.

As to `CC(C)NC(=O)Nc1ccc2c(c1)C(=O)N([C@H](C)CO)C[C@@H](C)[C@@H](CN(C)C(=O)NC1CCCCC1)O2`, the “activity change, negative = inhibition” value is 1.53%.

As for `CCCn1c(SCC(=O)Nc2c(C)cccc2CC)nnc1C(C)C`, the “activity change, negative = inhibition” value was 7.38%.

Take `CCCn1nnnc1SCC(=O)NNC(=O)c1ccco1`: the “activity change, negative = inhibition” value is -3.08% [at 1.6 µM].

For `Cc1cc(OC(=O)N2CCOCC2)cc(C)c1Cl`, the “activity change, negative = inhibition” value was 3.18%.

With `CC1CN(Cc2ccccc2)c2nc3c(c(=O)n(C)c(=O)n3C)n2C1` (configuration not stated), the “activity change, negative = inhibition” value was 4.53%.

With `OC1(c2cccc(F)c2)CCN(Cc2ccncc2)CC1`, the “activity change, negative = inhibition” value was 4.04%.

`CCOC(=O)CNC(=O)CNC(=O)c1ccc(OC)cc1`: the “activity change, negative = inhibition” value was 0.278%.

Consider `COc1ccc(CCC(=O)Nc2sccc2C#N)cc1`, for which the “activity change, negative = inhibition” value is -2.95%.

In the case of `COc1ccc(CCNC(=O)COC(=O)c2ccc(Br)o2)cc1`, the “activity change, negative = inhibition” value was 1.54%.

In the case of `COc1cc(-c2nc(-c3cccc(C)c3)no2)cc(OC)c1OC`, the “activity change, negative = inhibition” value was -3.71%.

On to `Cc1[nH]n2c(=O)c3c(nc2c1-c1ccccc1)CCCC3`, for which the “activity change, negative = inhibition” value was -5.83%.

For the molecule `CCOC(=O)C1=C(c2ccccc2)NC(=O)NC1c1ccc(O)c(OCC)c1` (configuration not stated), the “activity change, negative = inhibition” value is 0.617%.

For the molecule `CCOC(=O)C1=C(C)NC(=O)NC1c1ccc(Br)s1` (configuration not stated), the “activity change, negative = inhibition” value is -6.07%.

On to `O=C(c1cccc(-n2cccc2)c1)N1CCN(S(=O)(=O)c2c(F)cccc2F)CC1`, for which the “activity change, negative = inhibition” value was -0.611%.

Take `CC(=O)N1CCN(c2ccc([N+](=O)[O-])c(-n3nc(C)cc3C)c2)CC1`: the “activity change, negative = inhibition” value is 3.15%.

As for `Cc1ccc(S(=O)(=O)NC(=O)NC(C)Cc2ccccc2)cc1` (configuration not stated), the “activity change, negative = inhibition” value was 0.87%.

Take `COc1ccc(NC(=O)N(C)C[C@H]2Oc3c(NS(=O)(=O)c4cn(C)cn4)cccc3C(=O)N([C@H](C)CO)C[C@@H]2C)cc1`: the “activity change, negative = inhibition” value is 3.1%.

Turning to `Nc1ncnc2c1ncn2[C@@H]1O[C@H](CNCC#Cc2ccccc2)[C@@H](O)[C@H]1O`, the “activity change, negative = inhibition” value was 2.42%.

Take `C=CCn1c(O)c(N=Nc2ccccc2C)c2ccccc21`: the “activity change, negative = inhibition” value was -0.66%.

Regarding `C=CCn1c(-c2cccc3ccccc23)n[nH]c1=S`, the “activity change, negative = inhibition” value was -0.0654%.

As for `c1ccn2c(SCc3cn4ccsc4n3)nnc2c1`, the “activity change, negative = inhibition” value is 4.63%.

As for `CCOc1cccc(C2C(C(=O)c3ccco3)=C(O)C(=O)N2Cc2ccncc2)c1` (configuration not stated), the “activity change, negative = inhibition” value was -1.49%.

Regarding `CCC(C)(C)NC(=O)C(c1cccn1C)N(Cc1ccc(OC)cc1)C(=O)Cn1nnc2ccccc21` (configuration not stated), the “activity change, negative = inhibition” value is 1.52%.

For `O=C(Oc1cccc(NC(=O)c2ccco2)c1)c1cccc(S(=O)(=O)N2CCCC2)c1`, the “activity change, negative = inhibition” value was 0.126%.

Consider `Cc1cc(-n2c(SCC(=O)NCc3cccs3)nc3n[nH]c(C)c3c2=N)ccc1Cl`, for which the “activity change, negative = inhibition” value was 4.17%.

Take `O=c1[nH]c(S)nc2sc3c(c12)CCCC3`: the “activity change, negative = inhibition” value is -1.73%.

Consider `CCOC(=O)C1=C(C)NC2=C(C(=O)CCC2)C1c1coc2ccccc2c1=O` (configuration not stated), for which the “activity change, negative = inhibition” value was 2%.

Turning to `CCOc1cc(CN2CCN(CCc3ccccc3)C(CCO)C2)ccc1OC` (configuration not stated), the “activity change, negative = inhibition” value is 4.52%.

For `COc1ccc(CCNC(=O)c2ccccc2Cl)cc1OC`, the “activity change, negative = inhibition” value is 3.52%.

Turning to `CCc1ccc(NC(=O)N(CCN2CCOCC2)C2CCN(C(C)=O)CC2)cc1`, the “activity change, negative = inhibition” value was 3.77%.

Regarding `Cc1nnc(SCc2nnc(-c3ccccc3)o2)n(N)c1=O`, the “activity change, negative = inhibition” value was -1.28%.

Take `COc1ccc(NC(NC(=O)c2cccnc2)C(Cl)(Cl)Cl)cc1` (configuration not stated): the “activity change, negative = inhibition” value was 0.574%.

For the molecule `CCCC(=O)Nc1nn(C)c2nc3c(C)cccc3cc12`, the “activity change, negative = inhibition” value is -4.26%.

On to `O=C(COc1ccc(NC(=O)c2ccccc2)cc1)c1ccccc1`, for which the “activity change, negative = inhibition” value is 2.44%.

With `C[C@@H]1CC[C@]2(C(=O)O[C@@H]3O[C@H](CO)[C@@H](O)[C@H](O)[C@H]3O)CC[C@]3(C)C(=CCC4[C@@]5(C)C[C@@H](O)[C@H](O)[C@@](C)(C(=O)O[C@@H]6[C@H](O)C[C@@]7(C)C(CC[C@]8(C)C7CC=C7[C@H]9[C@](C(=O)O[C@@H]%10O[C@H](CO)[C@@H](O)[C@H](O)[C@H]%10O)(CC[C@@H](C)[C@@]9(C)O)CC[C@]78C)[C@@]6(CO)C(=O)O)C5CC[C@]43C)[C@@H]2[C@]1(C)O` (some centres not stated), the “activity change, negative = inhibition” value is 8%.

With `Cc1cccc(C(=O)NCC(c2ccco2)N2CCc3ccccc32)c1` (configuration not stated), the “activity change, negative = inhibition” value was 4.14%.

Consider `COc1ccc(Nc2ncnc3sc(-c4ccccc4)cc23)cc1OC`, for which the “activity change, negative = inhibition” value is 0.937%.

Regarding `COc1ccccc1Cc1nnc(NC(=O)C2CCN(C(=O)c3ccco3)CC2)s1`, the “activity change, negative = inhibition” value was 3.52%.

In the case of `CCN(C[C@H]1N[C@@](C)(C(=O)OC)[C@H]2C(=O)N(C)C(=O)[C@@H]12)C(=O)Nc1ccc(C)cc1`, the “activity change, negative = inhibition” value was 0.134%.

As to `CCCCN(CC)S(=O)(=O)c1ccc(C(=O)Nc2nnc(COC)o2)cc1`, the “activity change, negative = inhibition” value was 3.36%.

In the case of `O=C(NCc1cccc(Cl)c1)c1ccc2c(c1)OCO2`, the “activity change, negative = inhibition” value was 2.71%.

For the molecule `Cc1cc(C)nc(NC(N)=NC(C)c2ccccc2)n1` (configuration not stated), the “activity change, negative = inhibition” value is -7.76%.

Regarding `CCn1c(O)c(N=NC2=NC(=O)CS2)c2ccccc21`, the “activity change, negative = inhibition” value was 0.856%.

In the case of `O=C(CCSCc1ccccc1F)NCCc1ccccc1`, the “activity change, negative = inhibition” value is 9.82%.

As to `Cc1noc(C)c1S(=O)(=O)N(C)C[C@H]1Oc2c(NC(=O)Nc3ccc(C(F)(F)F)cc3)cccc2C(=O)N([C@H](C)CO)C[C@@H]1C`, the “activity change, negative = inhibition” value is -5.65%.
